Source: ChEMBL document CHEMBL1961873, “Compounds: GSK PKIS; Assays: Nanosyn kinase panel” (2012)

Tests used:
[1] = target: CDK3/Cyclin E (Homo sapiens) (UniProt P24864+Q00526); conditions: at 1 µM;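 note: each figure is a mean percent inhibition of the CDK3/cyclin E complex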
[2] = target: Cyclin-dependent kinase 4 (Homo sapiens) (UniProt P11802); conditions: at 0.1 µM
[3] = target: Cyclin-dependent kinase 4 (Homo sapiens) (UniProt P11802); conditions: at 1 µM
[4] = target: Cyclin-dependent kinase 5 (Homo sapiens) (UniProt Q00535); conditions: at 0.1 µM
Sequence of Cyclin-dependent kinase 5 (Homo sapiens) (Q00535 whole entry, looked up): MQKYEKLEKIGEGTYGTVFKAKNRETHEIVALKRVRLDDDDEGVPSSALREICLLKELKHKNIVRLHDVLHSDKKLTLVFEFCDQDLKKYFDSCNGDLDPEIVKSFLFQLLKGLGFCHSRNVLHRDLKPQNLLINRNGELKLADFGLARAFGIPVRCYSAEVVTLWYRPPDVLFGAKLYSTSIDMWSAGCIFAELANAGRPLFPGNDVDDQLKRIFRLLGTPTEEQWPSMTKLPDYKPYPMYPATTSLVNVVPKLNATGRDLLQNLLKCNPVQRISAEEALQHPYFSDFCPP

[5] = target: Cyclin-dependent kinase 5 (Homo sapiens) (UniProt Q00535); conditions: at 1 µM
[6] = target: Cyclin-dependent kinase 6 (Homo sapiens) (UniProt Q00534); conditions: at 0.1 µM
Sequence of Cyclin-dependent kinase 6 (Homo sapiens) (Q00534 whole entry): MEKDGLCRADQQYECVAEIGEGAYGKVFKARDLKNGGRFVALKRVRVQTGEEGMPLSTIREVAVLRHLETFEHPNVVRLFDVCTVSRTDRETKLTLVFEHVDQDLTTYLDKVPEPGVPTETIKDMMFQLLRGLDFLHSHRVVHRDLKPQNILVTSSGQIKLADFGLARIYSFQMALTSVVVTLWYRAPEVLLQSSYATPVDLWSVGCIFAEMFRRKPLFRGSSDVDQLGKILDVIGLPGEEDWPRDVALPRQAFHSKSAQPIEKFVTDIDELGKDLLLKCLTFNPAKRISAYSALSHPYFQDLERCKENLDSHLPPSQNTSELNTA

[7] = target: Cyclin-dependent kinase 6 (Homo sapiens) (UniProt Q00534); conditions: at 1 µM
[8] = target: Dual specificity protein kinase CLK2 (Homo sapiens) (UniProt P49760); conditions: at 0.1 µM
Sequence of Dual specificity protein kinase CLK2 (Homo sapiens) (P49760 whole entry, looked up): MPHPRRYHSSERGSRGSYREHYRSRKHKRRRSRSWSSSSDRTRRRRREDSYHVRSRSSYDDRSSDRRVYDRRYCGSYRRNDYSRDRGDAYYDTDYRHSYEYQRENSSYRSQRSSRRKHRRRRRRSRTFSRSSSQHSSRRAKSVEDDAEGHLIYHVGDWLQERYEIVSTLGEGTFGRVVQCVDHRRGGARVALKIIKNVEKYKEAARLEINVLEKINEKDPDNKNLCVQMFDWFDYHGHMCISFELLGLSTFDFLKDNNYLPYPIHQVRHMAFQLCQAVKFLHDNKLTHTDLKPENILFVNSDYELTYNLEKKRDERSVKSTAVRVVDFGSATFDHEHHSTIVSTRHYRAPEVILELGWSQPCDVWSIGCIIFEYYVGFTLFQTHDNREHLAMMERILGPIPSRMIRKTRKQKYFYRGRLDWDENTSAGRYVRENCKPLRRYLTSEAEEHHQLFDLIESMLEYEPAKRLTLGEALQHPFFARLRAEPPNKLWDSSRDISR

[9] = target: Dual specificity protein kinase CLK2 (Homo sapiens) (UniProt P49760); conditions: at 1 µM
[10] = target: Dual specificity protein kinase CLK3 (Homo sapiens) (UniProt P49761); conditions: at 0.1 µM
Sequence of Dual specificity protein kinase CLK3 (Homo sapiens) (P49761 whole entry, looked up): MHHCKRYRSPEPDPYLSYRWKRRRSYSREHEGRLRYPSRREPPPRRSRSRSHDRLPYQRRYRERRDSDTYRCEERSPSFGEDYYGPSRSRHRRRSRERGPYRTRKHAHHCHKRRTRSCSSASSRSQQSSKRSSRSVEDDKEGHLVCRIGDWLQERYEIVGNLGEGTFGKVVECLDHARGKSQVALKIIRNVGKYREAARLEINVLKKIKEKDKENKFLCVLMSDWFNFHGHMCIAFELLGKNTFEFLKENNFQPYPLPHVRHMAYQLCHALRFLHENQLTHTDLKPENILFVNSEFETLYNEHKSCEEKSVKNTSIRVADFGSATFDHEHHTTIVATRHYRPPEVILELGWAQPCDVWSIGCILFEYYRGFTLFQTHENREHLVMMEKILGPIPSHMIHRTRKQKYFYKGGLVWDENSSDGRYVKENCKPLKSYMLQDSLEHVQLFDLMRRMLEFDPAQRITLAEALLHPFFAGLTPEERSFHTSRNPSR

[11] = target: Dual specificity protein kinase CLK3 (Homo sapiens) (UniProt P49761); conditions: at 1 µM
[12] = target: Dual specificity tyrosine-phosphorylation-regulated kinase 1A (Homo sapiens) (UniProt Q13627); conditions: at 0.1 µM
[13] = target: Dual specificity tyrosine-phosphorylation-regulated kinase 1A (Homo sapiens) (UniProt Q13627); conditions: at 1 µM
[14] = target: Dual specificity tyrosine-phosphorylation-regulated kinase 1B (Homo sapiens) (UniProt Q9Y463); conditions: at 0.1 µM
Sequence of Dual specificity tyrosine-phosphorylation-regulated kinase 1B (Homo sapiens) (Q9Y463 whole entry, looked up): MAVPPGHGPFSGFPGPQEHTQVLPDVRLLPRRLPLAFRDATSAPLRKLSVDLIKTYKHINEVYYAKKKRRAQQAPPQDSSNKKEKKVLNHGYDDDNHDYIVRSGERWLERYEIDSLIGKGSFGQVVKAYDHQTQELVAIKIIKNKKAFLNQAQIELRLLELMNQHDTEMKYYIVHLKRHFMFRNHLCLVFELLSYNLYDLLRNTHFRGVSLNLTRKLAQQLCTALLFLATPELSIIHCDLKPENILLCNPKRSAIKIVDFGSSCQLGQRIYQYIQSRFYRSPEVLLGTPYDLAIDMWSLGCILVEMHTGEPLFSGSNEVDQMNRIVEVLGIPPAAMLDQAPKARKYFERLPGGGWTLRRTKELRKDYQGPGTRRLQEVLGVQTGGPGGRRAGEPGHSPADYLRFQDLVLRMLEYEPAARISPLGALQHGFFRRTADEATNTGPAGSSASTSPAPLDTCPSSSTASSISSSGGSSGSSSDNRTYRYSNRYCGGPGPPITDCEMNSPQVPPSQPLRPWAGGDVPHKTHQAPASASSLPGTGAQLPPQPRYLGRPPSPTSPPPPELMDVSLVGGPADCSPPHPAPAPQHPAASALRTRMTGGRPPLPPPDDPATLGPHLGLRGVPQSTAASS

[15] = target: Dual specificity tyrosine-phosphorylation-regulated kinase 1B (Homo sapiens) (UniProt Q9Y463); conditions: at 1 µM
[16] = target: T1, Dual specificity tyrosine-phosphorylation-regulated kinase 2 (Homo sapiens) (UniProt Q92630); conditions: at 0.1 µM
T1 sequence (whole entry): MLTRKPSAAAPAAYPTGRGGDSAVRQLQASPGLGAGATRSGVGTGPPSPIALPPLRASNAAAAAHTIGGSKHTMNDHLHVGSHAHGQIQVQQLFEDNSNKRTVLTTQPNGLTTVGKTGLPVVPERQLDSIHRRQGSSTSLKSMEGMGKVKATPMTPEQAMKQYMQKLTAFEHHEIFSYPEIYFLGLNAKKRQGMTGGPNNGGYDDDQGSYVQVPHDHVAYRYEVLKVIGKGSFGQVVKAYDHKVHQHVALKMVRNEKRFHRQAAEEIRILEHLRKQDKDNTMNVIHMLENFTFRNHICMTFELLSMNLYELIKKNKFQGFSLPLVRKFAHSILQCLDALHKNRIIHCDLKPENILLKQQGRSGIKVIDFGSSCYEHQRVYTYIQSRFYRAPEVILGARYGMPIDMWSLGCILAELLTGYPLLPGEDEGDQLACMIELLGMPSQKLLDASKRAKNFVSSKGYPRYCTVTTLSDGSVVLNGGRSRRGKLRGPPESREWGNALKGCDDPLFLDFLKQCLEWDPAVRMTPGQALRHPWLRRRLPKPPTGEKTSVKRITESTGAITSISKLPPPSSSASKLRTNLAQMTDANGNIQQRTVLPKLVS

[17] = target: T1, Dual specificity tyrosine-phosphorylation-regulated kinase 2 (Homo sapiens); conditions: at 1 µM
[18] = target: Glycogen synthase kinase-3 alpha (Homo sapiens) (UniProt P49840); conditions: at 0.1 µM
Sequence of Glycogen synthase kinase-3 alpha (Homo sapiens) (P49840 2-483 limits assumed): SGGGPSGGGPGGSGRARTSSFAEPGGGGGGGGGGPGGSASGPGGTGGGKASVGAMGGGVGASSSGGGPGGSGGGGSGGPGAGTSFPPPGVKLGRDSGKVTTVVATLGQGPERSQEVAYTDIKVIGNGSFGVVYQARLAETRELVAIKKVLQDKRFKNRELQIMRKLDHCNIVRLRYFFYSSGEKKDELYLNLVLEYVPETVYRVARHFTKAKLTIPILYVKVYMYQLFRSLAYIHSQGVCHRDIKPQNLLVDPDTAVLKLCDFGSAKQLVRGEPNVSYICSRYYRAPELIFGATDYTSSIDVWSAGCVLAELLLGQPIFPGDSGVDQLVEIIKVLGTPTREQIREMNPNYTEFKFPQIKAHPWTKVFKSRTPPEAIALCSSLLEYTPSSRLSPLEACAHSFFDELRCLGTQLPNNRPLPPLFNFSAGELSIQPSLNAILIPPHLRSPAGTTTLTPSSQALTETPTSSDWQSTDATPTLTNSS

[19] = target: Glycogen synthase kinase-3 alpha (Homo sapiens) (UniProt P49840); conditions: at 1 µM
[20] = target: Glycogen synthase kinase-3 beta (Homo sapiens) (UniProt P49841); conditions: at 0.1 µM;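 note: values are mean percent inhibition of GSK3B activity, from the GSK Published Kinase Inhibitor Set (PKIS) screening dataset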
Sequence of Glycogen synthase kinase-3 beta (Homo sapiens) (P49841 whole entry, looked up): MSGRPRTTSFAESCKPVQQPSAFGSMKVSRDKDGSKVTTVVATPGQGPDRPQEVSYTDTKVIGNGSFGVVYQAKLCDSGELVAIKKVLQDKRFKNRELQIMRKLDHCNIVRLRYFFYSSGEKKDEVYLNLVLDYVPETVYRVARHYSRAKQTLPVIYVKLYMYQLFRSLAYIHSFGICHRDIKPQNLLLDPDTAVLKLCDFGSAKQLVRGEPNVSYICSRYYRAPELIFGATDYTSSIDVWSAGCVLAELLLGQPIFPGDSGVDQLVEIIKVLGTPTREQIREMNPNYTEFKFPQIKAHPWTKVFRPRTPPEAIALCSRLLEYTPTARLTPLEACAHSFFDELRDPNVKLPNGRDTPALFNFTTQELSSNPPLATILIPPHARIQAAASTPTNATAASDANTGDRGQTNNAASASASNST

Sequence of CDK3/Cyclin E (Homo sapiens) (P24864 whole entry, looked up): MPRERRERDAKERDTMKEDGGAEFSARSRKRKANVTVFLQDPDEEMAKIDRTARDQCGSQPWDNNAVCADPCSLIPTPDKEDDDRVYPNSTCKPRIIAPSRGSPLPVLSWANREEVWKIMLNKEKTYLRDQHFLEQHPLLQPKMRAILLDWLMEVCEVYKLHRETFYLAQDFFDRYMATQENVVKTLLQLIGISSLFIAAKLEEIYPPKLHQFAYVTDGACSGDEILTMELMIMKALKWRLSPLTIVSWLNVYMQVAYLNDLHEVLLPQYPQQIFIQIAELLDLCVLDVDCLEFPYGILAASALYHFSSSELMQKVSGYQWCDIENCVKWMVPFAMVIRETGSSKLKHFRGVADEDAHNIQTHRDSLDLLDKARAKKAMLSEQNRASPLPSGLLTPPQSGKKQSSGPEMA
Sequence of CDK3/Cyclin E (Homo sapiens) (Q00526 whole entry, looked up): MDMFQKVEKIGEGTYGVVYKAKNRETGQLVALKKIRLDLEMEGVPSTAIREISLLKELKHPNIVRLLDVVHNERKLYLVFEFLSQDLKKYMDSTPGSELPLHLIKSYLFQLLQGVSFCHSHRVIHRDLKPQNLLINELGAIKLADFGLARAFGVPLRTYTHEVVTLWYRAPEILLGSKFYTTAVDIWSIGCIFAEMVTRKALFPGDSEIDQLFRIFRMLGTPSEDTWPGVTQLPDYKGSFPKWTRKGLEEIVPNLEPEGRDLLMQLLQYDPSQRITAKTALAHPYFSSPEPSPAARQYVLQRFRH
Sequence of Cyclin-dependent kinase 4 (Homo sapiens) (P11802 whole entry): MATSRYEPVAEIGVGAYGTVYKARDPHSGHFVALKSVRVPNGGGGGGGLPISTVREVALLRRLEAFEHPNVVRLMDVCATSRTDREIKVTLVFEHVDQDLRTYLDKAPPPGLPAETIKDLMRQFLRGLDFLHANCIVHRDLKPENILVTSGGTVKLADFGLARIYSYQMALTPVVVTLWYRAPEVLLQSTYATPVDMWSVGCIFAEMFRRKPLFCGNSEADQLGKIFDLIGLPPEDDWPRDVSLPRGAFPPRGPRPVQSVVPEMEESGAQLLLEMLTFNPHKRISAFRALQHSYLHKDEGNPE

SMILES: CC(C)c1ccc(-c2cc(-c3c[nH]nc3-c3ccccn3)ccn2)cc1
- inhibition [1]: -1.28%
- inhibition [2]: 1.25%
- inhibition [3]: 1.46%
- inhibition [4]: 0.18%
- inhibition [5]: 0.36%
- inhibition [6]: -1.5%
- inhibition [7]: 1.16%
- inhibition [8]: 0.9%
- inhibition [9]: -0.14%
- inhibition [10]: 0.15%
- inhibition [11]: 0.76%
- inhibition [12]: 0.59%
- inhibition [13]: 2.33%
- inhibition [14]: 0.57%
- inhibition [15]: 1.3%
- inhibition [16]: 0.98%
- inhibition [17]: 0.3%
- inhibition [18]: 0.61%
- inhibition [19]: 2.95%
- inhibition [20]: -0.15%

SMILES: Fc1ccc(Nc2nccc(-c3c(-c4ccc(C(F)(F)F)cc4)nn4ncccc34)n2)cc1F
- inhibition [1]: -0.37%
- inhibition [2]: 2.28%
- inhibition [3]: 2.36%
- inhibition [4]: 0.28%
- inhibition [5]: 0.64%
- inhibition [6]: 1.44%
- inhibition [7]: 1.37%
- inhibition [8]: 2.15%
- inhibition [9]: 1.63%
- inhibition [10]: 2.2%
- inhibition [11]: 4.71%
- inhibition [12]: 2.73%
- inhibition [13]: 5.39%
- inhibition [14]: 1.21%
- inhibition [15]: 2.44%
- inhibition [16]: 2.31%
- inhibition [17]: 3.44%
- inhibition [18]: 2.05%
- inhibition [19]: 4.32%
- inhibition [20]: 1.37%

SMILES: c1cnn2ncc(-c3ccnc(NCCCN4CCOCC4)n3)c2c1
- inhibition [1]: -0.22%
- inhibition [2]: 2.24%
- inhibition [3]: 7.97%
- inhibition [4]: 0.21%
- inhibition [5]: 2.95%
- inhibition [6]: -1.7%
- inhibition [7]: 2.95%
- inhibition [8]: 1.77%
- inhibition [9]: 6.81%
- inhibition [10]: 0.39%
- inhibition [11]: 0.72%
- inhibition [12]: 6.3%
- inhibition [13]: 33.9%
- inhibition [14]: 6.84%
- inhibition [15]: 40.3%
- inhibition [16]: 1.99%
- inhibition [17]: 5.39%
- inhibition [18]: 2.46%
- inhibition [19]: 13.1%
- inhibition [20]: 1.44%

SMILES: COc1cccc(-n2ncc3c(N/N=C/c4ccc(C(=O)NCCN(C)C)cc4)ncnc32)c1
- inhibition [1]: 50.1%
- inhibition [2]: 40.6%
- inhibition [3]: 71.4%
- inhibition [4]: 37.9%
- inhibition [5]: 74.3%
- inhibition [6]: 47.9%
- inhibition [7]: 81.5%
- inhibition [8]: 21.6%
- inhibition [9]: 73.7%
- inhibition [10]: 5.88%
- inhibition [11]: 31.7%
- inhibition [12]: 38.1%
- inhibition [13]: 71.6%
- inhibition [14]: 17.8%
- inhibition [15]: 57.1%
- inhibition [16]: 20.9%
- inhibition [17]: 66.3%
- inhibition [18]: 71.9%
- inhibition [19]: 82.7%
- inhibition [20]: 66.3%

SMILES: NC(=O)c1ccc2c(-c3ccnc(NCCCO)n3)c(-c3ccc(F)cc3)nn2c1
- inhibition [1]: -1.28%
- inhibition [2]: 3.3%
- inhibition [3]: 4.76%
- inhibition [4]: 0.91%
- inhibition [5]: 0.98%
- inhibition [6]: -6.31%
- inhibition [7]: 1.97%
- inhibition [8]: 2.88%
- inhibition [9]: 2.32%
- inhibition [10]: 0.97%
- inhibition [11]: 2.71%
- inhibition [12]: 7.25%
- inhibition [13]: 8.12%
- inhibition [14]: 5.14%
- inhibition [15]: 5.25%
- inhibition [16]: 3.28%
- inhibition [17]: 5.26%
- inhibition [18]: 3.74%
- inhibition [19]: 19.6%
- inhibition [20]: 7.03%

SMILES: O=C1Nc2ccccc2/C1=C1\CCc2cc(O)ccc21
- inhibition [1]: 2.91%
- inhibition [2]: 3.57%
- inhibition [3]: 7.74%
- inhibition [4]: 1.5%
- inhibition [5]: 7.54%
- inhibition [6]: 3.57%
- inhibition [7]: 30.5%
- inhibition [8]: 2.81%
- inhibition [9]: 13.6%
- inhibition [10]: 1.61%
- inhibition [11]: 3.11%
- inhibition [12]: 7.28%
- inhibition [13]: 34%
- inhibition [14]: 2.1%
- inhibition [15]: 17.7%
- inhibition [16]: 5.9%
- inhibition [17]: 24.7%
- inhibition [18]: 3.11%
- inhibition [19]: 10.5%
- inhibition [20]: 1.77%

SMILES: NS(=O)(=O)c1ccc(N/N=C2\C(=O)Nc3ccc(C(=O)NCc4ccncc4)cc32)cc1
- inhibition [1]: 96.3%
- inhibition [2]: 14%
- inhibition [3]: 52.3%
- inhibition [4]: 47.7%
- inhibition [5]: 79.1%
- inhibition [6]: 8.64%
- inhibition [7]: 58.6%
- inhibition [8]: 2.87%
- inhibition [9]: 36.8%
- inhibition [10]: 1.92%
- inhibition [11]: 3.91%
- inhibition [12]: 2.11%
- inhibition [13]: 9.79%
- inhibition [14]: 1.01%
- inhibition [15]: 11.3%
- inhibition [16]: 2.69%
- inhibition [17]: 8.09%
- inhibition [18]: 35.3%
- inhibition [19]: 75.7%
- inhibition [20]: 38.4%

SMILES: Cc1cc(O)cc(C)c1/C=C/c1cncc(C(N)=O)c1
- inhibition [1]: 1.41%
- inhibition [2]: 2.84%
- inhibition [3]: 3.26%
- inhibition [4]: 0.63%
- inhibition [5]: 1.61%
- inhibition [6]: 3.58%
- inhibition [7]: 4.03%
- inhibition [8]: -0.7%
- inhibition [9]: 2.41%
- inhibition [10]: 1.21%
- inhibition [11]: 3.45%
- inhibition [12]: 2.36%
- inhibition [13]: 6.61%
- inhibition [14]: 0.87%
- inhibition [15]: 2.81%
- inhibition [16]: 1.62%
- inhibition [17]: 3.99%
- inhibition [18]: 1.54%
- inhibition [19]: 4.08%
- inhibition [20]: 1.76%

SMILES: N#Cc1ccc2c(-c3ccnc(NC4CC4)n3)c(-c3ccc(F)cc3)nn2c1
- inhibition [1]: -1.23%
- inhibition [2]: -0.21%
- inhibition [3]: 1.61%
- inhibition [4]: -0.1%
- inhibition [5]: -0.13%
- inhibition [6]: -1.07%
- inhibition [7]: 2.32%
- inhibition [8]: -0.43%
- inhibition [9]: -1.71%
- inhibition [10]: -0.22%
- inhibition [11]: -0.84%
- inhibition [12]: 1.91%
- inhibition [13]: 0.14%
- inhibition [14]: -0.4%
- inhibition [15]: -2.94%
- inhibition [16]: 0.64%
- inhibition [17]: -0.6%
- inhibition [18]: 5.27%
- inhibition [19]: 24.3%
- inhibition [20]: 8.49%

SMILES: CNC(=O)c1sc(-n2cnc3cc(OC)c(OC)cc32)cc1OCc1ccccc1C(F)(F)F
- inhibition [1]: -1.01%
- inhibition [2]: 1.64%
- inhibition [3]: 3.5%
- inhibition [4]: 0.36%
- inhibition [5]: 1.5%
- inhibition [6]: -0.46%
- inhibition [7]: 1.53%
- inhibition [8]: 1.74%
- inhibition [9]: -1.57%
- inhibition [10]: 0.24%
- inhibition [11]: -0.08%
- inhibition [12]: 1.4%
- inhibition [13]: 2.18%
- inhibition [14]: -0.95%
- inhibition [15]: 0.23%
- inhibition [16]: 2.15%
- inhibition [17]: 1.34%
- inhibition [18]: 2.13%
- inhibition [19]: 5.93%
- inhibition [20]: 1.12%

SMILES: CCN1CCC(C(=O)Nc2n[nH]c3nnc(-c4cccc(F)c4F)cc23)CC1
- inhibition [1]: 16.7%
- inhibition [2]: 5.92%
- inhibition [3]: 36.6%
- inhibition [4]: 2.96%
- inhibition [5]: 14.1%
- inhibition [6]: 5.64%
- inhibition [7]: 28.9%
- inhibition [8]: -0.21%
- inhibition [9]: 2.56%
- inhibition [10]: 1.25%
- inhibition [11]: 0.77%
- inhibition [12]: 14.4%
- inhibition [13]: 61%
- inhibition [14]: 12.9%
- inhibition [15]: 54.3%
- inhibition [16]: -0.03%
- inhibition [17]: 2.26%
- inhibition [18]: 85.3%
- inhibition [19]: 89.9%
- inhibition [20]: 80.9%

SMILES: CNC(=O)c1cncc(/C=C/c2ccccc2C)c1
- inhibition [1]: 0.23%
- inhibition [2]: 1.9%
- inhibition [3]: 7.47%
- inhibition [4]: 4.11%
- inhibition [5]: 10.4%
- inhibition [6]: 3.69%
- inhibition [7]: 4.46%
- inhibition [8]: 2.83%
- inhibition [9]: 2.46%
- inhibition [10]: 1.79%
- inhibition [11]: 2.09%
- inhibition [12]: 1.38%
- inhibition [13]: 1.83%
- inhibition [14]: 0.2%
- inhibition [15]: 0.92%
- inhibition [16]: 1.99%
- inhibition [17]: 3.1%
- inhibition [18]: 5.39%
- inhibition [19]: 12.3%
- inhibition [20]: 5.07%

SMILES: COc1cc(N2CCN(C(C)C)CC2)ccc1Nc1nc(Nc2cccc3ncccc23)c2cc[nH]c2n1
- inhibition [1]: -2.06%
- inhibition [2]: -0.07%
- inhibition [3]: 1.11%
- inhibition [4]: 1.69%
- inhibition [5]: 4.66%
- inhibition [6]: 1.04%
- inhibition [7]: 8.48%
- inhibition [8]: 4.18%
- inhibition [9]: 20.7%
- inhibition [10]: -0.15%
- inhibition [11]: 1.89%
- inhibition [12]: 0.19%
- inhibition [13]: 5.87%
- inhibition [14]: 1.41%
- inhibition [15]: 7.46%
- inhibition [16]: -1.54%
- inhibition [17]: -1.74%
- inhibition [18]: 0.06%
- inhibition [19]: 3.49%
- inhibition [20]: 0.31%
